# Assay results published in PubChem BioAssay AID1345083 (National Center for Advancing Translational Sciences (NCATS), 2018).
# Out of some 94,000 compounds screened, about 6,200 (6.6%) were called active. Roughly 31% stayed inconclusive and do not appear here. The entries come from a sample that favours actives as a whole. Values without a mark were called inactive. Calls follow the shape of the dose curve; as a rule, active = well fitted inhibition curve with a large enough effect; inconclusive = small, poorly fitted or top-dose-only effect; inactive = flat fitted curve, though single readings scatter.
# Assay: Cytotoxic Profiling in HEK 293 Cell Line of Diverse Libraries Using Quantitative High-Throughput Screening; also: nearly all actives have a fitted effect of over 60% in size
# Details: HEK 293 viability, ATP luminescence (CellTiter-Glo), 48-72 h; series mostly up to 115 µM; activity change, negative = cytotoxicity: at the top concentration
# Description: Cell-based phenotypic screening is a commonly used approach to discover biological pathways, novel drug targets, chemical probes and high-quality hit-to-lead molecules. Many hits identified from high-throughput screening campaign are ruled out through a series of follow-up potency, selectivity/specificity, and cytotoxicity assays. Prioritization of molecules with little or no cytotoxicity for a more in-depth downstream evaluation influence the future direction of projects, so cytotoxicity profiling of the screening libraries at early stage is essential for increasing the likelihood of candidate success. In this study, we analyzed results from a cell-based cytotoxicity screening campaign, comprising nearly 10,000 compounds in NCATS annotated libraries, and over 100,000 compounds in a diversity library, evaluated in four normal cell lines (HEK 293, NIH 3T3, CRL-7250 and HaCat) and a cancer cell line (KB 3-1, a HeLa subline) with overall screening outcomes, hit rates, pan-activity and selectivity. For the annotated library, we also examined the primary targets and mechanistic pathways regularly associated with cell death. To our knowledge, this is the first study to use high-throughput screening to profile large libraries for cytotoxicity assessment in both normal and cancer cell lines. In summary, the results generated here constitutes a valuable resource for the scientific community and provides insight on identifying cytotoxic compounds with particular mechanisms of action, and prioritizing compounds with suitable cytotoxicity profile for further evaluation.
# HEK 293 cells were seeded into white 1536-well plates using a Multidrop Combi peristaltic dispenser (ThermoFisher, Waltham, MA) at a density of 250 cells/well in 5 uL of medium respectively. A pintool (Kalypsys) was used to transfer 23 nL of compound solution to the 1536-well assay plates. After 48 or 72 hr incubation at 37 degree Celsius, 5% CO2 and 95% humidity, 2.5 uL of CellTiter-Glo (Promega) was dispensed into each well using a dispenser (Aspect Automation, St. Paul, MN) with solenoid valves (Lee Valves, Westbrook CT). Plates were left at room temperature for 10 min before imaging the ATP-coupled luminescence using a ViewLux microplate imager (PerkinElmer, Waltham, MA).
# % is scaled to controls: 0 for no effect and ±100 for the full control effect; potency is read from the fitted curve at half-maximal effect.
SMILES,"activity change, negative = cytotoxicity",outcome,Potency
C#CCN[C@@H]1C[C@@H]2c3[nH]c4ccccc4c3C[C@@H](C(=O)OC)N2[C@H](c2ccc(F)cc2)C1,,,31.6 µM (active)
CN1CCCN(C(=O)c2ccccc2)c2ccccc21,-19.7%,,
COc1ccccc1-c1onc(C)c1C(=O)NCc1ccc(Cl)cc1,-27.2%,,
CC(c1ccon1)N(C)Cc1cnc(S(=O)(=O)C(C)C)n1Cc1ccccc1F (stereo unspecified),-13.1%,,
CN1C(=O)CCC2(CNC(=O)C3CCC3)CCC=C12 (stereo unspecified),-10.2%,,
Cc1ccc(C(=O)N2C[C@H]3CN(C4CCOCC4)C[C@@]3(C(=O)O)C2)cc1,-3.71%,,
C=CCNC(=O)N[C@H]1CO[C@H]2[C@@H]1OC[C@H]2OC(=O)Nc1cccc(C(C)=O)c1,,inactive,
Cn1ncc2c(C(=O)NCC(F)(F)F)cc(-c3ccc(C(F)(F)F)cc3)nc21,0.478%,,
O=c1[nH]c(N2CCOCC2)nc2c1CCN(Cc1cccc(F)c1)CC2,-0.181%,,
Cc1cnc(C2CCC2)n1CC1CCN(C(=O)c2ccncc2)C1 (stereo unspecified),,inactive,
Cn1nccc1CN1CCc2nc(C3CC3)nc(-c3ccc(O)cc3)c2C1,,inactive,
Cc1nc(CC(=O)N[C@@H]2COCC[C@H]2Oc2ccc(C#N)cc2)c(C)s1,-10.6%,,
Cc1c(-c2ccc(F)cc2)[nH]c2ccc(CNC(=O)c3ccc(CO)o3)cc12,,,31.6 µM (active)
CCCNC(=O)CCC1CCN(C(=O)c2ccc(C)cc2)CC1,5.93%,,
CC1=C[C@@H](CN2CCN(CCO)CC2)[C@H](C(C)C)C[C@H]1Cc1nnc(-c2ccc(C)cc2)o1,,,31.6 µM (active)
COc1ccccc1C(=O)N1CCCN(c2nnc3ccccn23)CC1,-2.9%,,
COc1ccc(CC(=O)NC2CCN(Cc3ccc(-c4ccccc4OC)cc3)C2)cc1 (stereo unspecified),,,39.8 µM (active)
COc1ccccc1-c1cnc(NC(=O)c2ccc(Cl)cc2)c2c1CCO2,,,63.1 µM (active)
Cc1ccc(-c2nc(C3CC(=O)N(c4ccc(Cl)cc4)C3)no2)cc1C (stereo unspecified),-27.1%,,
Cc1onc(-c2cnn(C)c2NCc2ccc(C#N)cc2)c1C(=O)N1CCN(C)CC1,-6.43% [at 172 µM],,
COCCOC1CN(C2CCN(C(=O)C3CCOCC3)CC2)C12CCCCC2 (stereo unspecified),0.932%,,
CCOc1ccccc1CN1CCC2(CCN(C(=O)c3cccc(Cl)c3)CC2)Oc2ccccc21,-12.9%,,

SMILES,"activity change, negative = cytotoxicity",outcome,Potency
Cc1nc(N2CCC(NC(=O)c3cnccn3)CC2)cc(C(F)(F)F)n1,0.535%,,
COc1ccccc1Nc1ccnc(N2CCC(NC(=O)NC(C)C)CC2)n1,-0.588%,,
O=C(NCCc1cnccn1)c1coc(COc2cccc(C(F)(F)F)c2)n1,-2.53%,,
CSCC(=O)N1CCc2[nH]nc(-c3ccc4c(c3)OCO4)c2C1,-4.07%,,
C#CCNC(=O)C1CCN(Cc2ccccc2-c2ccccc2F)CC1,-26.1%,,
O=C(NCc1c[nH]c2ncccc12)c1ccccn1,-22.3% [at 172 µM],,
COCC(=O)N[C@H]1CC(C)(C)[C@@H]2C[C@@](C)(O)CC[C@]12CCC(=O)N1CCN(c2ccccc2OC)CC1,-24.2%,,
N#Cc1cccc(CN2CCCN(S(=O)(=O)c3ccccc3)CCC(=O)NCC2)c1,-29.8%,,
c1ccc(-n2cnnc2CC2CCN(Cc3ccc(-c4ccn[nH]4)o3)CC2)cc1,3.74%,,
COc1ccc(S(=O)(=O)N2CCC(N(C(=O)C3CC3)C3CCOCC3)CC2)cc1,0.262%,,
C=CCN(C)c1nc(C)nc2c1CCN(C(=O)N1CCOCC1)CC2,2.16%,,
COc1ccc(F)cc1-c1ncc2c(n1)OCCN(CC1CC1)C2=O,-11.4% [at 172 µM],,
CC(C)(C)C(=O)Nc1cc(C2CC2)nn1-c1ccccc1,0.126% [at 172 µM],,
Cc1ccc(S(=O)(=O)N[C@@H]2CCOC[C@H]2OCC(=O)O)cc1,0.393%,,
CCOc1ccc(NC(=O)N2CCC3(CC2)SCC(=O)N3Cc2ccco2)cc1,-2.92%,,
N#Cc1ccc(C(=O)N2C[C@@H]3C[C@H](C2)c2ccc(-c4ccc(OC(F)(F)F)cc4)c(=O)n2C3)cc1,,inactive,
COc1cccc(Nc2n[nH]c(C(O)c3cccc(C(F)(F)F)c3)n2)c1 (stereo unspecified),,,79.4 µM (active)
COc1ccccc1C(=O)N1CCC2(CC1)CC(=O)c1ccccc1O2,,,112 µM (active)
Cc1nc(CCNC(=O)NC2CCCC2)no1,0.591%,,
O=C(NCc1ccccn1)C1CCN(C(=O)c2ccc(-c3cccs3)cc2)CC1,,inactive,
Cn1ncc2c(C(=O)Nc3ccc(F)cc3)cc(-c3ccc(Cl)cc3Cl)nc21,,inactive,
CN1C(=O)C(CC(=O)NCc2ccccc2F)Sc2ncccc21 (stereo unspecified),25.8%,,

SMILES,"activity change, negative = cytotoxicity",outcome,Potency
Cc1ccccc1C(=O)N1CCN(c2nccc(Nc3ccccc3Cl)n2)CC1,,,35.5 µM (active)
CN1CCCN(C(=O)c2cc(F)ccc2F)c2ccccc21,-29.6%,,
Cc1cc2ncc(C(=O)NCc3cccnc3)cn2n1,,inactive,
CCOc1ccccc1C(=O)N1CCC(Oc2ncccc2C(=O)N(C)C)C1 (stereo unspecified),-24%,,
COc1ccc(NC(=O)[C@@H]2C[C@@H](c3ccc(F)cc3)N(CCOc3ccccc3)C2)cn1,,,39.8 µM (active)
CCOc1ccc2c(n1)CCN(C(=O)c1nccn1C)C2,-2.75%,,
COc1ccccc1C(=O)N1CCC2(CCC(=O)N(Cc3ccccc3)CC2)CC1,9.71%,,
O=C(NCC1CCCO1)c1noc(-c2ccccc2F)n1 (stereo unspecified),-1.98%,,
O=C(C1CC1)N1CCC2(CC1)C(=O)NCN2Cc1ccc(Cl)cc1,-22.5%,,
COCCC1(NS(C)(=O)=O)CCN(C(=O)c2ccc(C#N)cc2)CC1,1.21%,,
COc1ccc(CCNC(=O)c2nnn3cc(-c4ccccc4)[nH]c(=O)c23)cc1OC,1.64%,,
COCCn1ncc(N2CCCC(CC(=O)Nc3ccc(C)cc3)C2)cc1=O (stereo unspecified),12.4%,,
COCCn1c(C)nnc1-c1cc(-c2cccc(F)c2)ccn1,-14.4% [at 172 µM],,
COc1cccc(CN2CC[C@@](C)(O)[C@H](N3CCCC3)C2)c1,-1.62%,,
Cn1cnc(S(=O)(=O)N2CCC(c3noc(-c4ccccc4)n3)C2)c1 (stereo unspecified),-20.7%,,
CCOc1ccc(CN2CCN(CC(N)=O)CC2CCO)cc1 (stereo unspecified),-4.27%,,
CC(=O)Nc1cccc(-c2nnc3n2CCCC3)c1,24.3%,,
O=[S+]1([O-])NCC2(CCN(CC3CC3)CC2)Oc2ncccc21,,inactive,
Cc1cccc2c(C3CCN(S(=O)(=O)c4cc(Cl)cc(Cl)c4)CC3)c[nH]c12,,,25.1 µM (active)
O=c1c2nc(OCc3ccc(-n4cccn4)cc3)ccc2ncn1Cc1ccccc1,,,28.2 µM (active)
C=CCn1cc2c3c(cccc31)[C@H](CC(C)C)N[C@H](C(=O)NCC1CC1)C2,,,79.4 µM (active)
COc1ccc(CNC(=O)[C@@H]2CCC[C@@H](NCc3nccs3)CN(C)C(=O)C2)cc1,-2.3% [at 172 µM],,
